Source: PubChem BioAssay
An excerpt weighted towards active compounds, which were near 6.6% of everything screened.
MCF10A rerep: DNA re-replication induction in MCF 10a cells. MCF 10A DNA re-replication, Hoechst nuclear intensity, 48 h. 350,000 tested, 2.9% active. Potency, µM (doses to about 46.1 µM), actives largely listed as activators; also: nearly all actives have a fitted effect of over 50% in size
SW480 rereplic: DNA re-replication induction in SW480 cells; Potency, µM (doses to about 46.1 µM), most hits filed as activators; SW480 DNA re-replication, Hoechst DNA content imaging, 48 h; AID 624297; 340,000 tested, 1.8% active; also: nearly all actives have a fitted effect of over 55% in size
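First, 250 cells per well were seeded. Next, compound or vehicle (23 nL) was pinned in, plates sat 48 hr at 37 C. Finally Hoechst was added for 40 min before fluorescence scanning.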
KB-3-1 tox: KB-3-1 parental cell cytotoxicity; KB-3-1 viability, CellTiter-Glo ATP luminescence, 72 h; Potency, µM (top dose mostly 46.1 µM), most hits filed as cytotoxic; 400,000 tested, 1.4% active; also: nearly all actives have a fitted effect of over 60% in size
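Here the drug-naive KB-3-1 line serves as comparator for MDR sub-line selectivity; cells received compound titrations, 72 h at 37 °C, then CellTiter-Glo readout.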
TSG101-PTAP inh: blocks PTAP/TSG101 interaction to inhibit HIV-1 budding | Q99816 | Fluorescence polarization, FITC-PTAP peptide / Tsg101 binding | Potency, µM (titrated, usually from 115 µM), most hits filed as inhibitors | 340,000 tested, under 10 active | AID 493005; active = well fitted inhibition curve with a large enough effect in the main read-out, with a control signal flat, not every such curve was filed as active; inconclusive = small, poorly fitted or top-dose-only effect, or effect the other way, or a change in a side signal; inactive = no such curve, though single readings can be large or run the other way
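Fluorescence anisotropy tracks displacement of a FITC-tagged PTAP peptide (50 nM) from the Tsg101 binding domain (10 uM), following a 20 min room-temperature incubation at pH 7.5.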
KB-V1 MDR tox: KB-V1 MDR subline cytotoxicity. Potency, µM (doses to about 46.1 µM), hits mostly cytotoxic. KB-V1 MDR cells viability, CellTiter-Glo, 72 h. AID 1347076. 400,000 tested, 3.4% active; also: nearly all actives have a fitted effect of over 60% in size
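Compound-treated KB-V1 multidrug-resistant cells, 72 h, 37 degrees C; viability by CellTiter-Glo. Fitted qHTS curves give the values.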
RGS4 inhibitor: inhibitors of human regulator of G protein signaling 4; P49798; Transcreener GDP fluorescence polarization, RGS4-accelerated GTP hydrolysis; Potency, µM (top dose mostly 114 µM), hits mostly inhibitors; 390,000 tested, 0.039% active; also: nearly all actives have a fitted effect of over 75% in size
Target sequence (P49798 whole entry, looked up): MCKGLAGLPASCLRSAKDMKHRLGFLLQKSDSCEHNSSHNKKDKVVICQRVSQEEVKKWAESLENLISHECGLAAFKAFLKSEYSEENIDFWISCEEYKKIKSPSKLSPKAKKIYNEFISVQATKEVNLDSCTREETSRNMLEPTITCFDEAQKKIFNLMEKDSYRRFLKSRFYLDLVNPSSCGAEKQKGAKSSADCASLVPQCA
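MLSMR compounds (23 nl, pin-transferred) preincubated 10 min at room temperature with a 500nM (2x) first reagent, then RGS4 at 900nM (2x) plus Transcreener GDP mix added; fluorescence polarization (620/688 nm) read before and after 90 min at 30 °C.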
Numbers stand for hits; - = inactive; ? = inconclusive; . = not tested or not shown; [ ] = dose if it differs, or a comment. Unless noted, calls follow the shape of the dose curve; as a rule, active = well fitted curve in the direction sought with a large enough effect; inconclusive = small, poorly fitted or top-dose-only effect, or another doubt; inactive = no such curve, though single readings can be large; an effect the other way counts as inactive or inconclusive.

SMILES | MCF10A rerep | SW480 rereplic | KB-3-1 tox | TSG101-PTAP inh | KB-V1 MDR tox | RGS4 inhibitor
COc1ccc(N(CC(=O)NCC2CCCO2)S(=O)(=O)c2ccc(C)cc2)cc1OC (configuration not stated) | - | - | - | - | 21µM | -
COc1ccc(-c2cc(C(=O)NCc3ccco3)c3ccccc3n2)cc1OC | ? | - | ? | - | ? | -
OC(CNCC(c1ccc(Cl)cc1Cl)c1c[nH]c2ccccc12)c1ccccc1 (configuration not stated) | ? | - | - | - | 23.1µM | -
COc1ccc(Cl)cc1NC(=O)CN(C)C(=O)c1cn2ccccc2n1 | ? | 13µM | ? | - | ? | -
CCOc1ccccc1OCCCCCc1c(C)n[nH]c1C | - | ? | 20.6µM | - | 2.91µM | -
O=C(N/N=C/c1ccccc1)c1ccc(CN2C(=O)c3cccc4cccc2c34)cc1 | 16µM | ? | - | - | - | ?
O=C(NC(NC(=S)Nc1ccc(Cl)cc1Cl)C(Cl)(Cl)Cl)c1cccc([N+](=O)[O-])c1 (configuration not stated) | 11.6µM | 20.6µM | ? | - | ? | -
COc1ccc(NC(=O)N2CCN(c3nc(-c4cccc(OC)c4)cs3)CC2)cc1 | ? | - | ? | - | 12µM | -
O=C(OC(c1ccc(NS(=O)(=O)c2ccccc2)cc1)(C(F)(F)F)C(F)(F)F)c1ccccc1 | 18µM | ? | ? | - | - | -
C=Cc1ccc(Cn2c(C(=O)O)c(CNCc3cc(OC)ccc3OC)c3ccc(C)cc32)cc1 | . | . | - | . | - | -
Nc1ccccc1OC1=NS(=O)(=O)c2ccccc21 | . | . | ? | . | - | .
CCC(C)Sc1ccc(-c2nc3ccc(C)cn3c2NC2CCCCC2)cc1 (configuration not stated) | ? | -[9.22 µM] | - | - | ? | -
COc1cc(C2c3cc4c(cc3CC3COC(=O)N32)OCO4)cc(OC)c1OC (configuration not stated) | 1.3µM | 1.16µM | 0.731µM | - | 2.06µM | -
COc1ccc(C2Nc3ccc(NC(C)=O)cc3C(=O)N2Cc2cccc(Cl)c2)cc1COc1ccc(NC(C)=O)cc1 (configuration not stated) | . | . | . | . | . | -
CSc1ccc(-c2nc(CSCC(=O)N3CCOCC3)c(C)o2)cc1 | - | - | ? | - | 5.17µM | -
CCOC(=O)c1cnc2c(OC)cccc2c1N1CCN(c2ccccc2F)CC1 | . | . | - | . | - | -
CC(C)(C)NC(=O)NC(=O)CN1CCN(Cc2ccccc2)CC1 | - | - | - | - | - | -
CC1=C(C(=O)Nc2ccccc2)C(c2cccnc2)n2nc(SCc3ccccc3F)nc2N1 (configuration not stated) | . | . | - | . | ? | -
O=C(Oc1cc2oc(=O)cc(-c3ccccc3)c2cc1Cl)C1CCCCC1 | ? | ? | - | - | ? | -
C/C(CC(=O)Nc1cc(C)ccn1)=N\NC(=O)c1cccc(C)c1 | - | - | ? | - | - | -
Cc1ccccc1NC(=O)/C(C#N)=C/c1ccsc1 | ? | - | - | - | - | -
COC(=O)c1ccc(OCC(=O)c2ccc(O)cc2O)cc1 | - | - | ? | - | 23µM | -
Cc1nc2c(O)c3c(c(O)c2nc1C)C1C=CC3CC1 | 5.17µM | 3.26µM | - | - | ? | -
CCC12CN3CC(CC)(CN(C1)C3c1ccc(OCc3ccccc3)cc1)C2=O (configuration not stated) | . | . | - | . | - | -
O=c1c2c3c(sc2nc(NCCO)n1Cc1ccco1)CCCCC3 | ? | - | - | - | - | -
Cc1ccc(SC[C@H](Cc2ccccc2)N2CC[C@@H](C(C)(C)C)CCC2=O)cc1 | . | . | - | . | ? | .
COc1cccc(-n2c(CN3CCN(c4ccc(C)cc4)C(C)C3)nc3ccc([N+](=O)[O-])cc3c2=O)c1 (configuration not stated) | - | - | - | - | 15µM | -
CCSc1ncc(Cl)c(C(=O)N(Cc2ccccc2Cl)C2CCS(=O)(=O)C2)n1 (configuration not stated) | . | . | - | . | - | -
COC(=O)CCC(=O)NC(=S)Nc1ccc(S(=O)(=O)Nc2cc(OC)nc(OC)n2)cc1 | - | 2.6µM | - | - | - | -
CC1(C(=O)NCc2ccncc2)Cc2c(-c3cccc(C(F)(F)F)c3)ccnc2O1 (configuration not stated) | . | . | - | . | - | .
